target: AgAbp1; assay: SPOT peptide array binding signal intensity (averaged, normalized) (arbitrary units (background-subtracted, floor 0; scale differs between SH3 domains)); higher = stronger binding of the SH3 domain to the peptide
Outline: (§1)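 Binding signal is given in arbitrary units that differ between domains and is the normalized, background-subtracted spot intensity averaged across replicates. Each GST-SH3 fusion from one of four yeast species was made in E. coli BL21(DE3), purified on glutathione Sepharose and incubated at 10 μg/ml overnight at 4°C on cellulose-bound synthetic 15-mer peptides in which cysteines were replaced by serines. Detection used anti-GST antibody, an HRP anti-mouse secondary and luminol, followed by imaging and Genespotter quantification.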

Binder | SPOT peptide array binding signal intensity
QQEQNTPPLPPKPKS | 10.5

target: AgBbc1; assay: as above
Outline: as §1

Binder | SPOT peptide array binding signal intensity
QQEQNTPPLPPKPKS | ≤ 0

target: AgBem1-D1; assay: as above
Outline: as §1

Binder | SPOT peptide array binding signal intensity
QQEQNTPPLPPKPKS | ≤ 0

target: AgBzz1-D1; assay: as above
Outline: as §1

Binder | SPOT peptide array binding signal intensity
QQEQNTPPLPPKPKS | 194

target: AgBzz1-D2; assay: as above
Outline: as §1

Binder | SPOT peptide array binding signal intensity
QQEQNTPPLPPKPKS | 5.5

target: AgCyk3; assay: as above
Outline: as §1

Binder | SPOT peptide array binding signal intensity
QQEQNTPPLPPKPKS | ≤ 0

target: AgFus1; assay: as above
Outline: as §1

Binder | SPOT peptide array binding signal intensity
QQEQNTPPLPPKPKS | ≤ 0

target: AgHof1; assay: as above
Outline: as §1

Binder | SPOT peptide array binding signal intensity
QQEQNTPPLPPKPKS | 760

target: AgHse1; assay: as above
Outline: as §1

Binder | SPOT peptide array binding signal intensity
QQEQNTPPLPPKPKS | ≤ 0

target: AgLsb1; assay: as above
Outline: as §1

Binder | SPOT peptide array binding signal intensity
QQEQNTPPLPPKPKS | ≤ 0

target: AgLsb4; assay: as above
Outline: as §1

Binder | SPOT peptide array binding signal intensity
QQEQNTPPLPPKPKS | 151

target: AgMyo5; assay: as above
Outline: as §1

Binder | SPOT peptide array binding signal intensity
QQEQNTPPLPPKPKS | ≤ 0

target: AgNbp2; assay: as above
Outline: as §1

Binder | SPOT peptide array binding signal intensity
QQEQNTPPLPPKPKS | ≤ 0

target: AgRvs167; assay: as above
Outline: as §1

Binder | SPOT peptide array binding signal intensity
QQEQNTPPLPPKPKS | ≤ 0

target: AgSho1; assay: as above
Outline: as §1

Binder | SPOT peptide array binding signal intensity
QQEQNTPPLPPKPKS | 16.5

target: AgSla1-D1-D2; assay: as above
Outline: as §1

Binder | SPOT peptide array binding signal intensity
QQEQNTPPLPPKPKS | 2

target: AgSla1-D3; assay: as above
Outline: as §1

Binder | SPOT peptide array binding signal intensity
QQEQNTPPLPPKPKS | 3.75

target: CaAbp1-D1; assay: as above
Outline: as §1

Binder | SPOT peptide array binding signal intensity
QQEQNTPPLPPKPKS | 53

target: CaAbp1-D2; assay: as above
Outline: as §1

Binder | SPOT peptide array binding signal intensity
QQEQNTPPLPPKPKS | 33.5

target: CaBbc1; assay: as above
Outline: as §1

Binder | SPOT peptide array binding signal intensity
QQEQNTPPLPPKPKS | 9

target: CaBem1-D1; assay: as above
Outline: as §1

Binder | SPOT peptide array binding signal intensity
QQEQNTPPLPPKPKS | ≤ 0

target: CaBzz1-D1; assay: as above
Outline: as §1

Binder | SPOT peptide array binding signal intensity
QQEQNTPPLPPKPKS | 166

target: CaBzz1-D2; assay: as above
Outline: as §1

Binder | SPOT peptide array binding signal intensity
QQEQNTPPLPPKPKS | 34.8

target: CaCyk3; assay: as above
Outline: as §1

Binder | SPOT peptide array binding signal intensity
QQEQNTPPLPPKPKS | ≤ 0

target: CaFus1; assay: as above
Outline: as §1

Binder | SPOT peptide array binding signal intensity
QQEQNTPPLPPKPKS | 9

target: CaHof1; assay: as above
Outline: as §1

Binder | SPOT peptide array binding signal intensity
QQEQNTPPLPPKPKS | 0.25

target: CaHse1; assay: as above
Outline: as §1

Binder | SPOT peptide array binding signal intensity
QQEQNTPPLPPKPKS | 404

target: CaLsb1; assay: as above
Outline: as §1

Binder | SPOT peptide array binding signal intensity
QQEQNTPPLPPKPKS | 0.5

target: CaLsb4; assay: as above
Outline: as §1

Binder | SPOT peptide array binding signal intensity
QQEQNTPPLPPKPKS | 1300

target: CaMyo5; assay: as above
Outline: as §1

Binder | SPOT peptide array binding signal intensity
QQEQNTPPLPPKPKS | ≤ 0

target: CaNbp2; assay: as above
Outline: as §1

Binder | SPOT peptide array binding signal intensity
QQEQNTPPLPPKPKS | ≤ 0

target: CaRvs167; assay: as above
Outline: as §1

Binder | SPOT peptide array binding signal intensity
QQEQNTPPLPPKPKS | ≤ 0

target: CaRvs167-3; assay: as above
Outline: as §1

Binder | SPOT peptide array binding signal intensity
QQEQNTPPLPPKPKS | ≤ 0

target: CaSho1; assay: as above
Outline: as §1

Binder | SPOT peptide array binding signal intensity
QQEQNTPPLPPKPKS | 13.5

target: CaSla1-D1-D2; assay: as above
Outline: as §1

Binder | SPOT peptide array binding signal intensity
QQEQNTPPLPPKPKS | ≤ 0

target: CaSla1-D3; assay: as above
Outline: as §1

Binder | SPOT peptide array binding signal intensity
QQEQNTPPLPPKPKS | ≤ 0

target: ScAbp1; assay: as above
Outline: as §1

Binder | SPOT peptide array binding signal intensity
QQEQNTPPLPPKPKS | 5

target: ScBbc1; assay: as above
Outline: as §1

Binder | SPOT peptide array binding signal intensity
QQEQNTPPLPPKPKS | 2.5

target: ScBem1-D1; assay: as above
Outline: as §1

Binder | SPOT peptide array binding signal intensity
QQEQNTPPLPPKPKS | ≤ 0

target: ScBzz1-D1; assay: as above
Outline: as §1

Binder | SPOT peptide array binding signal intensity
QQEQNTPPLPPKPKS | 7

target: ScBzz1-D2; assay: as above
Outline: as §1

Binder | SPOT peptide array binding signal intensity
QQEQNTPPLPPKPKS | 3

target: ScCyk3; assay: as above
Outline: as §1

Binder | SPOT peptide array binding signal intensity
QQEQNTPPLPPKPKS | 1

target: ScFus1; assay: as above
Outline: as §1

Binder | SPOT peptide array binding signal intensity
QQEQNTPPLPPKPKS | ≤ 0

target: ScHof1; assay: as above
Outline: as §1

Binder | SPOT peptide array binding signal intensity
QQEQNTPPLPPKPKS | 109

target: ScHse1; assay: as above
Outline: as §1

Binder | SPOT peptide array binding signal intensity
QQEQNTPPLPPKPKS | ≤ 0

target: ScLsb1; assay: as above
Outline: as §1

Binder | SPOT peptide array binding signal intensity
QQEQNTPPLPPKPKS | 223

target: ScLsb2; assay: as above
Outline: as §1

Binder | SPOT peptide array binding signal intensity
QQEQNTPPLPPKPKS | ≤ 0

target: ScLsb3; assay: as above
Outline: as §1

Binder | SPOT peptide array binding signal intensity
QQEQNTPPLPPKPKS | 3310

target: ScLsb4; assay: as above
Outline: as §1

Binder | SPOT peptide array binding signal intensity
QQEQNTPPLPPKPKS | 67

target: ScMyo3; assay: as above
Outline: as §1

Binder | SPOT peptide array binding signal intensity
QQEQNTPPLPPKPKS | ≤ 0

target: ScMyo5; assay: as above
Outline: as §1

Binder | SPOT peptide array binding signal intensity
QQEQNTPPLPPKPKS | ≤ 0

target: ScNbp2; assay: as above
Outline: as §1

Binder | SPOT peptide array binding signal intensity
QQEQNTPPLPPKPKS | ≤ 0

target: ScPex13; assay: as above
Outline: as §1

Binder | SPOT peptide array binding signal intensity
QQEQNTPPLPPKPKS | 680

target: ScRvs167; assay: as above
Outline: as §1

Binder | SPOT peptide array binding signal intensity
QQEQNTPPLPPKPKS | 58.3

target: ScSho1; assay: as above
Outline: as §1

Binder | SPOT peptide array binding signal intensity
QQEQNTPPLPPKPKS | 152

target: ScSla1-D1-D2; assay: as above
Outline: as §1

Binder | SPOT peptide array binding signal intensity
QQEQNTPPLPPKPKS | ≤ 0

target: ScSla1-D3; assay: as above
Outline: as §1

Binder | SPOT peptide array binding signal intensity
QQEQNTPPLPPKPKS | ≤ 0

target: SpAbp1-D1; assay: as above
Outline: as §1

Binder | SPOT peptide array binding signal intensity
QQEQNTPPLPPKPKS | 23.5

target: SpBbc1; assay: as above
Outline: as §1

Binder | SPOT peptide array binding signal intensity
QQEQNTPPLPPKPKS | 0.5

target: SpBzz1-D1; assay: as above
Outline: as §1

Binder | SPOT peptide array binding signal intensity
QQEQNTPPLPPKPKS | 336

target: SpBzz1-D2; assay: as above
Outline: as §1

Binder | SPOT peptide array binding signal intensity
QQEQNTPPLPPKPKS | ≤ 0

target: SpCyk3; assay: as above
Outline: as §1

Binder | SPOT peptide array binding signal intensity
QQEQNTPPLPPKPKS | 1.5

target: SpHof1; assay: as above
Outline: as §1

Binder | SPOT peptide array binding signal intensity
QQEQNTPPLPPKPKS | ≤ 0

target: SpHof1-2; assay: as above
Outline: as §1

Binder | SPOT peptide array binding signal intensity
QQEQNTPPLPPKPKS | 12.2

target: SpHof1-3; assay: as above
Outline: as §1

Binder | SPOT peptide array binding signal intensity
QQEQNTPPLPPKPKS | 16

target: SpHse1; assay: as above
Outline: as §1

Binder | SPOT peptide array binding signal intensity
QQEQNTPPLPPKPKS | 28.2

target: SpLsb1; assay: as above
Outline: as §1

Binder | SPOT peptide array binding signal intensity
QQEQNTPPLPPKPKS | 585

target: SpLsb4; assay: as above
Outline: as §1

Binder | SPOT peptide array binding signal intensity
QQEQNTPPLPPKPKS | 1340

target: SpMyo1; assay: as above
Outline: as §1

Binder | SPOT peptide array binding signal intensity
QQEQNTPPLPPKPKS | ≤ 0

target: SpNbp2; assay: as above
Outline: as §1

Binder | SPOT peptide array binding signal intensity
QQEQNTPPLPPKPKS | ≤ 0

target: SpPex13; assay: as above
Outline: as §1

Binder | SPOT peptide array binding signal intensity
QQEQNTPPLPPKPKS | ≤ 0

target: SpRvs167; assay: as above
Outline: as §1

Binder | SPOT peptide array binding signal intensity
QQEQNTPPLPPKPKS | 462

target: SpSla1-D1-D2; assay: as above
Outline: as §1

Binder | SPOT peptide array binding signal intensity
QQEQNTPPLPPKPKS | ≤ 0

target: SpSla1-D3; assay: as above
Outline: as §1

Binder | SPOT peptide array binding signal intensity
QQEQNTPPLPPKPKS | ≤ 0

Reference: the supplement of paper PMC4466140
